According to PubChem BioAssay (EPA / NIEHS):
The source made the active and inactive calls. Rule for the calls: active = hit-call score of the fitted dose curve at least 0.9, where 1 is the maximum; inactive = score below 0.9.

How the values were obtained:
[1] = read-out: E-selectin (Homo sapiens) (UniProt P16581); assay: BSK_3C_Eselectin: BioMAP Diversity Plus: 3C Assay for Eselectin Biomarker Activity (AID 2283015); conditions: primary human endothelial cells (HUVEC); actives raise or lower the signal
Procedure, shortened: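 Endpoint derived by bidirectional fitting against DMSO vehicle; signal is ELISA-detected E-selectin from primary HUVEC at 24 h post-dosing, with parallel SRB staining (0.1% SRB, 560 nm) flagging cytotoxicity.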

[2] = read-out: Interleukin-1 alpha (IL1a), IL1A (gene 3552); assay: BSK_BE3C_IL1a: BioMAP Diversity Plus: BE3C Assay for Interleukin-1 alpha (IL1a) Biomarker Activity (AID 2283016); conditions: primary human bronchial epithelial cells; actives raise or lower the signal
Procedure, shortened: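 Signal from IL-1a ELISA, taken 24 h after chemical dosing of human bronchial epithelial cells, is compared with DMSO as baseline using bidirectional curve fitting.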

[3] = read-out: Monocyte Chemoattractant Protein-1 (MCP1), CCL2 (gene 6347); assay: BSK_3C_MCP1: BioMAP Diversity Plus: 3C Assay for Monocyte Chemoattractant Protein-1 (MCP1) Biomarker Activity (AID 2283017); conditions: primary human endothelial cells (HUVEC); actives raise or lower the signal
Procedure, shortened: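 Using human vascular primary endothelium, researchers measured MCP-1 by ELISA 24 h after treatment, with DMSO serving as negative control for bidirectional fitting.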

[4] = read-out: Monocyte Chemoattractant Protein-1 (MCP1), CCL2 (gene 6347); assay: BSK_4H_MCP1: BioMAP Diversity Plus: 4H Assay for Monocyte Chemoattractant Protein-1 (MCP1) Biomarker Activity (AID 2283018); conditions: primary human endothelial cells (HUVEC); actives raise or lower the signal
Procedure, shortened: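 Endothelial cells from umbilical vein were treated with test chemical, then after 24 h MCP-1 levels were quantified by ELISA; endpoint values came from bidirectional fitting with DMSO as baseline of activity.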

[5] = read-out: Interleukin-8 (IL8), CXCL8 (gene 3576); assay: BSK_3C_IL8: BioMAP Diversity Plus: 3C Assay for Interleukin-8 (IL8) Biomarker Activity (AID 2283020); conditions: primary human endothelial cells (HUVEC); actives raise or lower the signal
Procedure, shortened: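 Endothelial primary cells of human umbilical vein origin are dosed with chemical; after 24 h the IL-8 biomarker is measured by ELISA, and concentration–response is fitted in both directions versus DMSO.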

[6] = read-out: Monokine induced gamma interferon (MIG), CXCL9 (gene 4283); assay: BSK_3C_MIG: BioMAP Diversity Plus: 3C Assay for Monokine induced gamma interferon (MIG) Biomarker Activity (AID 2283021); conditions: primary human endothelial cells (HUVEC); actives raise or lower the signal;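 for AC50: MIG protein level measured by immunoassay in the treated endothelial cultures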
Procedure, shortened: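 Endothelial primary cells (human umbilical vein) are dosed with test chemical in the 3C system. MIG levels are measured by ELISA at 24 h and fitted in both directions relative to DMSO.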

[7] = BSK_3C_SRB: Viability Assessment in the BioMAP Diversity Plus: 3C Assay (AID 2283023); conditions: primary human endothelial cells (HUVEC);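 note: fitted both ways against DMSO so a hit may be signal rise or drop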
Procedure, shortened: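 Overt cytotoxicity is gauged in parallel confluent HUVEC cultures by SRB total-protein staining at the time of biomarker measurement, 24 h after dosing. Gain or loss of signal is fitted versus DMSO.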

[8] = read-out: Matrix Metallopeptidase 1 (MMP1), MMP1 (gene 4312); assay: BSK_BE3C_MMP1: BioMAP Diversity Plus: BE3C Assay for Matrix Metallopeptidase 1 (MMP1) Biomarker Activity (AID 2283024); conditions: primary human bronchial epithelial cells; actives raise or lower the signal
Procedure, shortened: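 MMP1 signal, measured by ELISA after a 24 h chemical exposure of human primary bronchial epithelial cells, is analysed with bidirectional fitting using DMSO as negative control.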

[9] = BSK_3C_Vis: BioMAP Diversity Plus: 3C Assay for Morphology Visualization (AID 2283025); conditions: primary human endothelial cells (HUVEC);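 note: fitted both ways so gain or loss versus DMSO counts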
Procedure, shortened: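 Morphology read by light microscopy serves as a background control for the multiplexed 3C assay in human umbilical vein endothelial cells, taken 24 h after dosing, with DMSO as the negative control and bidirectional curve fitting.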

[10] = read-out: Pselectin, SELP (gene 6403); assay: BSK_4H_Pselectin: BioMAP Diversity Plus: 4H Assay for Pselectin Biomarker Activity (AID 2283026); conditions: primary human endothelial cells (HUVEC); actives raise or lower the signal
Procedure, shortened: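 Endothelial primary cells (human umbilical vein) are dosed, incubated 24 h, and assayed for surface P-selectin by ELISA; responses in either direction are fitted relative to the DMSO negative control.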

[11] = BSK_4H_SRB: Viability Assessment in the BioMAP Diversity Plus: 4H Assay (AID 2283027); conditions: primary human endothelial cells (HUVEC);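 note: cells exposed to compound for 24 h before staining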;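 for AC50: curves fitted both ways versus DMSO so AC50 may be loss or gain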
Procedure, shortened: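 Cytotoxicity read-out in primary human endothelial cells: after 24 h compound exposure, cells were TCA-fixed (10%), stained with 0.1% SRB and absorbance taken at 560 nm. Values fitted in both directions relative to DMSO.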

[12] = BSK_BE3C_SRB: Viability Assessment in the BioMAP Diversity Plus: BE3C Assay (AID 2283028); conditions: primary human bronchial epithelial cells
Procedure, shortened: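 SRB total-protein staining (0.1%, after TCA fixation) of chemically dosed human bronchial epithelial primary cells at 24 h; DMSO serves as the negative control for bidirectional curve fitting.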

[13] = read-out: Thrombomodulin, THBD (gene 7056); assay: BSK_3C_Thrombomodulin: BioMAP Diversity Plus: 3C Assay for Thrombomodulin Biomarker Activity (AID 2283029); conditions: primary human endothelial cells (HUVEC); actives raise or lower the signal
Procedure, shortened: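 Endothelial cells from umbilical vein are dosed with test chemical and incubated 24 h. Thrombomodulin is then quantified by ELISA, with DMSO serving as negative control and activity baseline.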

[14] = read-out: Urokinase-type plasminogen activator receptor (uPAR), PLAUR (gene 5329); assay: BSK_4H_uPAR: BioMAP Diversity Plus: 4H Assay for Urokinase-type plasminogen activator receptor (uPAR) Biomarker Activity (AID 2283030); conditions: primary human endothelial cells (HUVEC); actives raise or lower the signal
Procedure, shortened: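 Endpoint derived via bidirectional curve fitting against DMSO baseline; readout was ELISA detection of uPAR on umbilical vein endothelial cells at 24 h post-treatment, with SRB-stained parallel cultures assessing cytotoxicity.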

[15] = read-out: Human Leukocyte Antigen - DR isotype (HLADR), HLA-DRA (gene 3122); assay: BSK_3C_HLADR: BioMAP Diversity Plus: 3C Assay for Human Leukocyte Antigen - DR isotype (HLADR) Biomarker Activity (AID 2283019); conditions: primary human endothelial cells (HUVEC); actives raise or lower the signal;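 note: ELISA of cell-surface HLA-DR on HUVEC 24 h after dosing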
Procedure, shortened: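 Compound added to primary HUVEC cultures, 24 h incubation, then HLA-DR determined by ELISA; endpoint derived by bidirectional fitting relative to DMSO negative control.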

Measured: AC50

Chain of E-selectin (Homo sapiens) (P16581 whole entry, looked up): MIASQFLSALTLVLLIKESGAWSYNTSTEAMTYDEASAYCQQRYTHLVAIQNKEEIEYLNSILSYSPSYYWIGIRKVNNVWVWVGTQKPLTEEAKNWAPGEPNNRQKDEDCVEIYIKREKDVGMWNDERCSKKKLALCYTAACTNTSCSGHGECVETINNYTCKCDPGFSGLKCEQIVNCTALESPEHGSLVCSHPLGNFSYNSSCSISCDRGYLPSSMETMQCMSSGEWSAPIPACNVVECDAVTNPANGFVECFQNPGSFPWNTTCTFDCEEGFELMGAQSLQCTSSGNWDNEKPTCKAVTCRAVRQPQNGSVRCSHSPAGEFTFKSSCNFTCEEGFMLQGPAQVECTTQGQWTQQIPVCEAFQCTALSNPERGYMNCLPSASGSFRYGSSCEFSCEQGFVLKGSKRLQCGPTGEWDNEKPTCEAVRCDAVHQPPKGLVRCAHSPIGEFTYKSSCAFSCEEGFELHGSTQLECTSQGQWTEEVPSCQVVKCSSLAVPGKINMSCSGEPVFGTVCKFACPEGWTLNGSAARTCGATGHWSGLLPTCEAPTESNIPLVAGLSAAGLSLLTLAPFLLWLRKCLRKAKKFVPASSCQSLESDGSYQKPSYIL

ClC1=C(Cl)C2(Cl)C3C(Cl)C=CC3C1(Cl)C2(Cl)Cl (centres undefined)
active: [1] 26.8 µM | [2] 28.6 µM | [3] 30 µM | [4] 24.1 µM | [5] 32.7 µM | [6] 35.7 µM | [7] 28.7 µM | [9] 37.3 µM | [10] 28.5 µM | [11] 33.4 µM | [14] 34.7 µM
inactive: [8] | [12] | [13]

COP(=S)(OC)SCN1C(=O)c2ccccc2C1=O
inactive: [3] | [4] | [15] | [5] | [6] | [7] | [8] | [9] | [13] | [14]

CNC(=O)Oc1cccc2c1OC(C)(C)C2
inactive: [2] | [3] | [4] | [15] | [5] | [6] | [7] | [8] | [9] | [13] | [14]

CCC12COCN1COC2
inactive: [1] | [3] | [4] | [15] | [5] | [6] | [7] | [8] | [9] | [13] | [14]

O=C(Oc1ccc(Br)cc1)N1CCN2CCC1CC2
inactive: [1] | [3] | [4] | [15] | [5] | [6] | [7] | [8] | [9] | [10] | [11] | [13] | [14]

CN(C)[C@@H]1C(=O)C(C(N)=O)=C(O)[C@@]2(O)C(=O)C3=C(O)c4c(O)cccc4[C@@](C)(O)[C@H]3C[C@@H]12
inactive: [1] | [2] | [3] | [4] | [5] | [6] | [7] | [8] | [9] | [10] | [13] | [14]

C=CCc1ccc2c(c1)OCO2
inactive: [3] | [4] | [15] | [5] | [6] | [7] | [8] | [9] | [10] | [11] | [12] | [13] | [14]

CCN(CC)CCO
inactive: [1] | [3] | [4] | [15] | [5] | [6] | [7] | [8] | [9] | [13] | [14]

Clc1ccccc1Cl
inactive: [1] | [2] | [3] | [4] | [5] | [6] | [7] | [8] | [9] | [12] | [13] | [14]

COC(=O)Nc1nc2ccccc2[nH]1
inactive: [1] | [3] | [4] | [15] | [5] | [6] | [8] | [10] | [13]
active: [7] 8.51 µM | [9] 9.8 µM | [14] 8.56 µM
